Results on 40 sequences are retold here after publication PMC9838217, “Structure of SALL4 zinc finger domain reveals link between AT-rich DNA binding and Okihiro syndrome”.

Changes are numbered by the printed parent chain.

The target in one assay is T1, SALL4 ZFC4 R900W (HT-SELEX) (Mus musculus, UniProt Q8BX22 870-940, R900W).
T1 sequence: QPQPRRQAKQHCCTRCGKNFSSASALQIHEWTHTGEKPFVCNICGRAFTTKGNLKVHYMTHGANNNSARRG
The assay is described as follows: HT-SELEX; high values mean tight binding. The note with it: protein: recombinant; vector His6-GST; dsDNA, one strand shown. The essentials: (§1)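 Each canonical k-mer's binding signal is its read fraction expressed as fold change over the initial random library. Reads came from MiSeq sequencing, scanned for 6-mers, after up to 6 triplicate cycles in which purified recombinant mouse SALL4 zinc finger cluster 4 (residues 870–940, 1 µg) bound library DNA (1.5 µg first cycle, 200 ng later) in 100 µl of 10 mM Tris–HCl pH 7.5, 50 mM NaCl, poly(dI-dC), DTT for 10 min at room temperature. Complexes were then Ni2+ bead-captured, washed, PCR-amplified and reselected.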
In the case of ATGCTA, the binding signal came to 1.34 ± 0.0761 fold-change vs cycle 0.
On the same count and under the same terms, under GTATCA stands 1.4 ± 0.0395 fold-change vs cycle 0; under TCTGCA, 0.678 ± 0.019 fold-change vs cycle 0; under CCTGTC, 0.533 ± 0.0129 fold-change vs cycle 0.
Turning to AGCGTA, the binding signal was 0.623 ± 0.0245 fold-change vs cycle 0.
The same measure, in the same setting: under CGGTAG stands 0.418 ± 0.01 fold-change vs cycle 0.
On to CCACAG, for which the binding signal was 0.424 ± 0.0221 fold-change vs cycle 0.
Still for that read-out and setting: under CTAAAG stands 1.43 ± 0.0823 fold-change vs cycle 0; under AAGAGT, 1.59 ± 0.0431 fold-change vs cycle 0.
The same measure, in the same setting: the value for GGGTCA was 0.513 ± 0.0178 fold-change vs cycle 0; that for AAGTAC was 1.37 ± 0.0898 fold-change vs cycle 0; that for ACGTTA was 1.37 ± 0.0435 fold-change vs cycle 0.
On to GTTCCA, for which the binding signal is 0.862 ± 0.0102 fold-change vs cycle 0.
As to GAGCTA, the binding signal was determined as 0.747 ± 0.0353 fold-change vs cycle 0.
Still for that read-out and setting: under ACCTTG stands 0.986 ± 0.024 fold-change vs cycle 0; under CGTGGA, 0.435 ± 0.0211 fold-change vs cycle 0.
The same measure, in the same setting: under ACAACC stands 0.814 ± 0.0173 fold-change vs cycle 0; under ACCGAT, 0.745 ± 0.0142 fold-change vs cycle 0; under CTCGAC, 0.396 ± 0.0285 fold-change vs cycle 0.
The same measure, in the same setting: under CCGAAG stands 0.441 ± 0.0244 fold-change vs cycle 0; under TAGTAA, 2.24 ± 0.0692 fold-change vs cycle 0; under CAAGGA, 1.02 ± 0.0119 fold-change vs cycle 0.
ATCCCC: the binding signal was determined as 0.604 ± 0.0359 fold-change vs cycle 0.
With CGAGAG, the binding signal was found to be 0.515 ± 0.0447 fold-change vs cycle 0.
Same read-out and setting: the value for GACCAA was 0.733 ± 0.0369 fold-change vs cycle 0; that for TGTGAA was 1.38 ± 0.0419 fold-change vs cycle 0.
Still for that read-out and setting: the value for AGGGCA was 0.354 ± 0.00942 fold-change vs cycle 0; that for AATCTC was 1.5 ± 0.0336 fold-change vs cycle 0; that for GTCCAC was 0.454 ± 0.026 fold-change vs cycle 0.
Same read-out and setting: under GAATCA stands 1.45 ± 0.0456 fold-change vs cycle 0; under GTTCAA, 1.34 ± 0.0679 fold-change vs cycle 0.
For the sequence CCAAGA, the binding signal is 0.888 ± 0.03 fold-change vs cycle 0.
Same read-out and setting: under GAACAC stands 0.901 ± 0.0255 fold-change vs cycle 0; under GTACTA, 1.37 ± 0.098 fold-change vs cycle 0.
Still for that read-out and setting: under AAATTT stands 2.17 ± 0.141 fold-change vs cycle 0.
Still for that read-out and setting: the value for TAAAGA was 2.15 ± 0.111 fold-change vs cycle 0; that for ACTAGA was 1.52 ± 0.0902 fold-change vs cycle 0; that for CTTGTC was 0.888 ± 0.0216 fold-change vs cycle 0.
Consider ACGGTG, for which the binding signal worked out at 0.414 ± 0.0142 fold-change vs cycle 0.
Still for that read-out and setting: under CCACTC stands 0.5154 ± 0.00212 fold-change vs cycle 0.

The next assay concerns the target T2, SALL4 ZFC4 G921D (HT-SELEX) (Mus musculus, UniProt Q8BX22 870-940, G921D).
T2 sequence: T1 sequence with W31R, G52D
As to the kind of experiment: HT-SELEX; high values mean tight binding. The following applies: protein: recombinant; vector His6-GST; dsDNA, one strand shown. The essentials:
as §1
Consider ATGCTA, for which the binding signal was 1.31 ± 0.0688 fold-change vs cycle 0.
Same read-out and setting: the value for GTATCA was 1.38 ± 0.0408 fold-change vs cycle 0; that for TCTGCA was 0.747 ± 0.0393 fold-change vs cycle 0; that for CCTGTC was 0.619 ± 0.0538 fold-change vs cycle 0.
The same measure, in the same setting: under AGCGTA stands 0.723 ± 0.0232 fold-change vs cycle 0.
Still for that read-out and setting: under CGGTAG stands 0.514 ± 0.0341 fold-change vs cycle 0; under CCACAG, 0.535 ± 0.0512 fold-change vs cycle 0.
As to CTAAAG, the binding signal is 1.34 ± 0.112 fold-change vs cycle 0.
Same read-out and setting: the value for AAGAGT was 1.48 ± 0.0973 fold-change vs cycle 0; that for GGGTCA was 0.619 ± 0.0472 fold-change vs cycle 0.
Same read-out and setting: the value for AAGTAC was 1.31 ± 0.0947 fold-change vs cycle 0; that for ACGTTA was 1.29 ± 0.0362 fold-change vs cycle 0; that for GTTCCA was 0.915 ± 0.0401 fold-change vs cycle 0.
For the sequence GAGCTA, the binding signal is 0.858 ± 0.0136 fold-change vs cycle 0.
On to ACCTTG, for which the binding signal was determined as 1 ± 0.0262 fold-change vs cycle 0.
The same measure, in the same setting: under CGTGGA stands 0.54 ± 0.0631 fold-change vs cycle 0; under ACAACC, 0.875 ± 0.0311 fold-change vs cycle 0.
As to ACCGAT, the binding signal was determined as 0.862 ± 0.0275 fold-change vs cycle 0.
Same read-out and setting: the value for CTCGAC was 0.539 ± 0.0655 fold-change vs cycle 0; that for CCGAAG was 0.553 ± 0.046 fold-change vs cycle 0; that for TAGTAA was 1.89 ± 0.181 fold-change vs cycle 0.
The same measure, in the same setting: the value for CAAGGA was 1.01 ± 0.0394 fold-change vs cycle 0; that for ATCCCC was 0.664 ± 0.0449 fold-change vs cycle 0; that for CGAGAG was 0.628 ± 0.0528 fold-change vs cycle 0.
For GACCAA, the binding signal amounted to 0.845 ± 0.0391 fold-change vs cycle 0.
In the case of TGTGAA, the binding signal amounted to 1.29 ± 0.0621 fold-change vs cycle 0.
On to AGGGCA, for which the binding signal came to 0.51 ± 0.0852 fold-change vs cycle 0.
On the same count and under the same terms, the value for AATCTC was 1.43 ± 0.0651 fold-change vs cycle 0; that for GTCCAC was 0.569 ± 0.0681 fold-change vs cycle 0.
Same read-out and setting: the value for GAATCA was 1.38 ± 0.0555 fold-change vs cycle 0.
Same read-out and setting: the value for GTTCAA was 1.3 ± 0.0535 fold-change vs cycle 0; that for CCAAGA was 0.931 ± 0.0131 fold-change vs cycle 0; that for GAACAC was 0.932 ± 0.0461 fold-change vs cycle 0.
In the case of GTACTA, the binding signal amounted to 1.29 ± 0.0902 fold-change vs cycle 0.
Same read-out and setting: the value for AAATTT was 1.93 ± 0.166 fold-change vs cycle 0; that for TAAAGA was 1.82 ± 0.201 fold-change vs cycle 0.
The same measure, in the same setting: the value for ACTAGA was 1.41 ± 0.142 fold-change vs cycle 0; that for CTTGTC was 0.915 ± 0.0332 fold-change vs cycle 0; that for ACGGTG was 0.528 ± 0.0554 fold-change vs cycle 0.
On the same count and under the same terms, the value for CCACTC was 0.62 ± 0.0734 fold-change vs cycle 0.
